{"source": "PubChem BioAssay AID1004", "about": "(SRMLSC, 2008)", "note": "Unmarked numbers belong to inactive results. Calls of active or inactive are those of the source.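 Rule for the calls: active = viability at 10 µM of 29.74% or lower, 3 SD below the compound median; inactive = the rest.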"}
{"assay": "viability of HCT116 lacking mutant beta-catenin – cell-based, DP diverse set, validation, pilot screen (AID 1004)", "conditions": "HCT116 (mutant beta-catenin deleted) viability, CellTiter-Glo, 60 h; at 10 µM; hits give low values"}
{"smiles": "CNc1ccc2oc(C[C@@H]3OC4(CC[C@@H]3C)O[C@H](C(C)C(=O)c3ccc[nH]3)[C@H](C)C[C@H]4C)nc2c1C(=O)O", "note": "(stereo not given in full)", "viability": "9.98% (active)"}
{"smiles": "O=C1C=C2C=C[C@@H]3C[C@@]2(O1)[C@H]1CCCCN31", "viability": "86%"}
{"smiles": "C[C@]12CC[C@@H](O)C[C@@H]1CC[C@@H]1[C@@H]2CC[C@]2(C)C(=O)CC[C@@H]12", "viability": "98.5%"}
{"smiles": "COC(=O)C(O)C(O)(CCC(C)C)C(=O)OC1C(OC)=CC23CCCN2CCc2cc4c(cc2C13)OCO4", "note": "(stereo not given)", "viability": "30%"}
{"smiles": "CN1C[C@H](CNC(=O)OCc2ccccc2)C[C@@H]2c3cccc4c3c(cn4C)C[C@H]21", "viability": "80.4%"}
{"smiles": "CC(C)(C)[C@]1(O)C[C@@H]2OC(=O)CC23C(=O)O[C@@H]2OC(=O)[C@H](O)C231", "note": "(stereo not given in full)", "viability": "93.5%"}
{"smiles": "CCCC[C@H]1C(=O)O[C@H](C)[C@H](NC(=O)c2cccc(NC=O)c2OC)C(=O)O[C@@H](C)[C@@H]1OC(=O)CC(C)C", "viability": "95.2%"}
{"smiles": "Nc1ccncc1", "viability": "103%"}
{"smiles": "CC[C@@]1(O)C(=O)OCc2c1cc1n(c2=O)-c2cc3ccccc3nc2C1", "viability": "24.3% (active)"}
{"smiles": "CCN1C[C@@]2(COC)C3[C@@H](OC)[C@H]4C1[C@@]3(C1C[C@]3(O)C(OC)[C@H](O)[C@@]4(OC(C)=O)C1[C@H]3OC(=O)c1ccccc1)[C@H](OC)C[C@H]2O", "note": "(stereo not given in full)", "viability": "99.8%"}
{"smiles": "CCCN1CCC[C@@H]2Cc3cn[nH]c3C[C@H]21", "viability": "103%"}
{"smiles": "COC1=C[C@@H]2[C@@H]3Cc4ccc(OC)c(O)c4[C@]2(CCN3C)CC1=O", "viability": "96.9%"}
{"smiles": "CC(C)c1cc2c(c(O)c1O)[C@@]1(C(=O)O)CCCC(C)(C)[C@@H]1CC2", "viability": "103%"}
{"smiles": "N#CC(C#N)=Cc1cc(O)c(O)c([N+](=O)[O-])c1", "viability": "101%"}
{"smiles": "C[C@@H]1CC[C@H]2[C@@H](C)C(=O)O[C@@H]3OC4(C)CC[C@@H]1[C@]32OO4", "viability": "100%"}
{"smiles": "CN(C)[C@@H]1C(=O)C(C(N)=O)=C(O)[C@@]2(O)C(=O)C3=C(O)c4c(O)cccc4[C@@](C)(O)C3CC12", "note": "(stereo not given in full)", "viability": "98.3%"}
{"smiles": "O=C1CCC[C@H]2[C@@H]3CCCN4CCC[C@H](CN12)[C@H]34", "viability": "104%"}
{"smiles": "C=CCN1CC[C@]23c4c5ccc(O)c4O[C@H]2C(=O)CC[C@@]3(O)[C@H]1C5", "viability": "96.6%"}
{"smiles": "NCC(CC(=O)O)c1ccc(Cl)cc1", "note": "(stereo not given)", "viability": "103%"}
{"smiles": "CCCCCCCCCCCCCC(=O)O[C@@H]1[C@@H](C)[C@@]2(O)[C@@H](C=C(CO)C[C@]3(O)C(=O)C(C)=C[C@@H]23)[C@@H]2C(C)(C)[C@]12OC(C)=O", "viability": "82.7%"}
